This excerpt belongs to a sample that is enriched for hits.
RmlCD inh mix: RmlC and RmlD coupled enzyme inhibitors, primary screen, biochemical, 384-well, compound mixtures, retest. RmlC/RmlD coupled enzyme inhibition, 384-well mixture HTS. inhibition, % at 5.5 µM. 110,000 tested, 0.39% active. AID 1532, 2009; in the data active means inhibition above about 30%, passing the limit was not always enough
HIV RNase H inh-1: HIV-1 RT RNase H inhibitors, primary screen, biochemical, fluorescence; Gag-Pol polyprotein (Human immunodeficiency virus type 1 group M subtype B (isolate …; inhibition, % at 10 µM; 65,000 tested, 1.9% active; RT-RNase H RNA/DNA duplex cleavage; in the data active means inhibition above about 50%
HIV RNase H inh-2: HIV-1 RT RNase H inhibitors, retest, confirmation, biochemical. shares compounds with HIV RNase H inh-1. Recombinant RT RNase H, fluorescent RNA/DNA duplex cleavage. inhibition, % at 10 µM. 1,000 tested, 39% active; in the data active means inhibition above about 48%
Each line names hits and unclear results; the compound was inactive in the other large screens (follow-up assays come after a bar, where shown).

Nc1sc2c(c1C(=O)NC1CCS(=O)(=O)C1)CCCC2 (configuration not stated)	HIV RNase H inh-1 66 | HIV RNase H inh-2 inactive
CCn1ncc(C2=NOC(C(=O)NCc3ccc(OC)cc3)C2)c1C (configuration not stated)	none
Cc1cc(C)c(S(=O)(=O)c2ccccc2C)c(OCC(C)(C)C)n1	none (no result: HIV RNase H inh-1)
Cc1nc(-c2cccc(S(=O)(=O)N3CCOCC3)c2)cs1	HIV RNase H inh-1 78 | HIV RNase H inh-2 58
CCOC(=O)c1sc(NC(=O)CSc2nnc(Cc3ccccc3)o2)c(C#N)c1C	HIV RNase H inh-1 90 (no result: RmlCD inh mix) | HIV RNase H inh-2 54
O=C(CSc1ccccn1)Nc1ccc(Br)cn1	none
CCOC(=O)C(C#N)(Cc1cc(OC)cc(OC)c1)Cc1cc(OC)cc(OC)c1	none (no result: HIV RNase H inh-1)
CC(c1ccccc1)C1C(C#N)=C(N)OC2=C1C(=O)CC(C)(C)C2 (configuration not stated)	none
Cc1cnc(C(=O)Nc2ccc(F)c(F)c2)cn1	HIV RNase H inh-1 51 | HIV RNase H inh-2 inactive
N#CC1=C(N)N2C(=C(C#N)C1c1ccccc1)Sc1ccccc12 (configuration not stated)	none
O=C(O)CCN1C(=O)/C(=C\c2ccc(-c3nc4ccccc4s3)o2)SC1=S	none (no result: HIV RNase H inh-1)
CCn1ncc(C2=NOC(C(=O)NCc3ccccc3)C2)c1C (configuration not stated)	HIV RNase H inh-1 50 | HIV RNase H inh-2 inactive
CCOC(=O)c1ccc(NS(=O)(=O)c2c(N)n(C)c(=O)n(C)c2=O)cc1	none (no result: HIV RNase H inh-1)
CCCCn1c(=O)c(C(=O)NCc2ccncc2)c(O)c2ccccc21	none
Cc1ccnc(NC(=O)CN(C)S(=O)(=O)c2cccc3nsnc23)c1	none
Cc1cc(NCCN2CCCCC2)n2c(nc3ccccc32)c1C#N	none (no result: RmlCD inh mix)
COC(=O)C1Sc2[nH]c(=O)sc2C2c3ccccc3OC(=O)C12 (configuration not stated)	none
COc1cc(C2CC(=O)N3CN(Cc4ccco4)CSC3=C2C#N)ccc1OCc1ccccc1 (configuration not stated)	none
CCOC(=O)c1c(NC(=O)CSc2nnc(Cc3ccccc3)o2)sc(C(C)=O)c1C	none (no result: HIV RNase H inh-1)
O=C(c1ccc(F)cc1)C1CCN(C(=O)c2ccncc2)CC1	HIV RNase H inh-1 88.0 | HIV RNase H inh-2 inactive
Cc1c(C(=O)NCc2ccccc2)c(-c2ccccc2)nn1-c1ccccc1	none (no result: HIV RNase H inh-1)
CCCCC(CC)CNC(=O)c1cccs1 (configuration not stated)	none
COc1ccc(S(=O)(=O)NC(C)C(=O)Nc2ccccc2C(F)(F)F)cc1 (configuration not stated)	none (no result: HIV RNase H inh-1)
O=C1CC(Sc2ncccn2)C(=O)N1c1ccccc1C(F)(F)F (configuration not stated)	HIV RNase H inh-1 70 | HIV RNase H inh-2 inactive
Cn1c(-c2ccc3c(c2)OCO3)cnc1NC(=O)CCC(=O)NCCc1ccccc1	HIV RNase H inh-1 84 | HIV RNase H inh-2 inactive
CCCCc1cc(=O)oc2cc(OCc3nn[nH]n3)c(Cl)cc12	none
C/C(=N\O)C(=O)NCCN1CCCCC1	none
Cc1ccc(C2C(C#N)=C(N)SC(N)=C2C#N)o1	HIV RNase H inh-1 80 | HIV RNase H inh-2 inconclusive
CCc1ccc(C2C(C#N)=C(N)SC(N)=C2C#N)s1	none
CCOC(=O)C1=C(C)C(c2ccccc2OC)NC(=S)N1 (configuration not stated)	none (no result: HIV RNase H inh-1)
O=C1c2ccccc2C(=O)N1SC1CCCCC1	HIV RNase H inh-1 80 | HIV RNase H inh-2 inactive
O=C1NCCCc2c1oc1ccc(O)cc21	none
CC(C)(C)c1ccc(C(=O)Nc2nonc2-c2nc3ccccc3[nH]2)cc1	HIV RNase H inh-1 60 | HIV RNase H inh-2 inconclusive
Cc1ccc(C(=O)N2CCC3(CC2)Oc2ccc(F)cc2C(=O)C32CC(c3cccnc3)=NO2)s1 (configuration not stated)	none (no result: HIV RNase H inh-1)
CC(=O)Nc1nc2n(n1)C(c1ccccc1)C=C(c1ccccc1)N2 (configuration not stated)	none
Cc1c(C=O)c2ccccc2n1CC(=O)N1CCc2ccccc2C1	none (no result: HIV RNase H inh-1)
COc1ccc(C2CC(=O)N3CN(Cc4ccco4)CSC3=C2C#N)cc1 (configuration not stated)	none
COc1ccc(NC(=O)COC(=O)CCCc2c[nH]c3ccccc23)cc1OC	none (no result: HIV RNase H inh-1)

High-throughput results: PubChem, several laboratories
